From PubChem BioAssay (EPA / NIEHS) come the findings set out here.

Activity calls are given as the source filed them. Rule for the calls: active = hit-call score of the fitted dose curve at least 0.9, where 1 is the maximum; inactive = score below 0.9.

Read-out in the experiment: DNA damage-inducible transcript 3 (DDIT3), DDIT3 (gene 1649)
The experiment in a line: LTEA_HepaRG_DDIT3: Life Technologies and Expression Analysis (LTEA) Assay for DNA damage-inducible transcript 3 (DDIT3) using HepaRG (AID 2283488). As to conditions: mRNA level, 48 h; actives raise or lower the signal. On the procedure: LTEA_HepaRG is a cell based, multiplexed-readout assay that uses HepaRG, a human liver cell line, with measurements taken at 48 hours after chemical dosing on a 96-well plate.LTEA_HepaRG_DDIT3 is one of 102 assay component(s) measured in the LTEA HepaRG cell culture assay. It is a marker of Oxidative Stress.Data from the assay component LTEA_HepaRG_DDIT3 was analyzed into 1 endpoint. This assay endpoint, LTEA_HepaRG_DDIT3, was analyzed with bidirectional fitting relative to DMSO as the negative control and baseline of activity. Using a type of inducible reporter, measures of mRNA induction for gain or loss-of-signal activity can be used to understand regulation of transcription factor activity. To generalize the intended target to other relatable targets, this assay endpoint is annotated to the dna binding intended target family, where the subfamily is basic leucine zipper.
A total of 1060 chemcials from the ToxCast library were tested in eight-point concentration-response experiments. Cell culture and cytotoxicity assays were conducted at Thermo Fisher Scientific's Custom Services facility (Madison, WI). A single lot of human HepaRG cells (Thermo Fisher Scientific, Frederick, MD) was used for the cell culture experiments. 96-well format collagen type I coated plates of human HepaRG cells were prepared using established methods. Briefly, cryopreserved HepaRG cells were thawed, plated at a density of approximately 100,000 cells/well in HepaRG Thaw, Plate, and General Purpose media (HPRG770, Thermo Fisher Scientific), and incubated for 48 hours. 0.5% DMSO was selected as vehicle control to balance the requisite need of DMSO in HepaRG cultures to maintain differentiation (for example, baseline metabolism, proportions of hepatocytes vs. cholangiocytes), while enabling further hepatic receptor pathway activation (for example, PXR and CAR) in response to chemical exposure. 48 hours after plating, the culture medium was replaced with HepaRG Serum-Free Incudtion Media. Cells were exposed to each test chemical in duplicate and maintained in CO2 incubators for another 48 hours. Chemical plates were thawed to room temperature and 200x concentrations of treatment groups were prepared. 8-point conentration-reponse curves were made with the highest exposure at 100 uM, followed by half-log dilutions, all in 0.5% DMSO. Each test plate contained variouse controls, induction positive controls (1mM phenobarbital), cytotoxicity positive controls ([…] aflatoxin B1), vehicle controls (0.5% DMSO), and total lysis controls (0.5% DMSO). Cell morphology images were taken using an Essen IncuCyte FLR automated microscope, with six 96-well plates imaged in about 24 minutes. Images were captured and exported and JPEG files. Spent culture media was transfered to black-well plates for the LDH assay, and remaining media was sorted at -80 C for later use. Cells were treated with RLT buffer and frozen until shipped for gene expression analysis. Total RNA was isolated from the cell suspension in 75 uL of Buffer RLT (Qiagen, Germantown, MD 20874) by Quintiles/Expression Analysis (Durham, NC) using a custom isolation procedure. Total RNA from each plate well was transferred to a preamplification plate. Fluidigm's 96.96 Dynamic ArrayTM (Fluidigm, Amsterdam, the Netherlands) technology was used for gene expression analyses by quantitative reverse transcription polymerase chain reaction (qRT-PCR, performed by Quintiles/Expression Analysis, Durham, NC)89. Standard TaqManTM Assays (Applied Biosystems/ThermoFisher Scientific, Foster City, CA) were used to assess the expression of 93 genes selected based on their selectivity and sensitivity to important hepatic receptors known to be modulated by environmental chemicals; importance in human hepatocyte functionality; and hepatotoxicity. […]
With `Clc1ccc(Cl)cc1`, the compound was classed as inactive.
By AC50 is commonly meant the midpoint of the concentration-response curve, whichever way the signal moves. Regarding `NS(=O)(=O)C(F)(F)C(F)(F)C(F)(F)C(F)(F)C(F)(F)C(F)(F)C(F)(F)C(F)(F)F`, the AC50 was 28.9 µM (active).
As for `Cc1cc(O)ccc1Cl`, the result was inactive.
On to `CC#Cc1cc(C)nc(Nc2ccccc2)n1`, for which the call was inactive.
Still for that read-out and setting: to `O=C(NC(=O)c1c(F)cccc1F)Nc1cc(Cl)c(OC(F)(F)C(F)F)c(Cl)c1` belongs “inactive”; to `O=S(=O)(O)C(F)(F)C(F)(F)C(F)(F)C(F)(F)F`, “inactive”.
As to `Oc1ccc(Cl)cc1Cl`, the outcome was inactive.
For the compound `C=CC(=O)NCNC(=O)C=C`, the outcome was inactive.
As for `CCC(C)(c1ccc(O)cc1)c1ccc(O)cc1`, the compound was called inactive.
As to `Cc1cccc([N+](=O)[O-])c1`, the call was inactive.
The same measure, in the same setting: the entry for `Nn1cnnc1` is “inactive”; for `CN(C)c1nc(=O)n(C2CCCCC2)c(=O)n1C` it is “inactive”.
Consider `Oc1ccc(C(c2ccc(O)cc2)(C(F)(F)F)C(F)(F)F)cc1`, for which the AC50 was 79.3 µM (active).
As to `O=C(NC(=O)c1cc(F)c(F)cc1Cl)Nc1cc(F)ccc1N1CCC(C(=O)O)CC1`, the compound was called inactive.
Still for that read-out and setting: to `CCCN(CCC)N=O` belongs “inactive”; to `CCSC(=O)N(CC)C1CCCCC1`, “inactive”.
Take `O=C(O)C(F)(F)C(F)(F)C(F)(F)C(F)(F)C(F)(F)F`: the compound was classed as inactive.
Take `c1cc2ccc3cccc4ccc(c1)c2c34`: the compound was called inactive.
In the case of `C[C@]12CCC(=O)C=C1CC[C@@H]1[C@@H]2CC[C@@]2(C)[C@H]1CC[C@]2(C)O`, the AC50 was 80 µM (active).
As to `Cc1ccccc1[N+](=O)[O-]`, the compound was called inactive.
The same measure, in the same setting: to `COc1ccc(O)c(C(C)(C)C)c1` belongs “inactive”.
Take `CO/C=C(/C(=O)OC)c1ccccc1COc1cccc(C(F)(F)F)n1`: the half-maximal activity concentration (AC50) is 8.83 µM (active).
With `ClC1=C(Cl)[C@]2(Cl)[C@@H]3[C@@H](Cl)[C@H]4O[C@H]4[C@@H]3C1(Cl)C2(Cl)Cl`, the compound was classed as inactive.
Turning to `CCC(C)c1cc([N+](=O)[O-])cc([N+](=O)[O-])c1O` (stereo not given), the AC50 is 5.95 µM (active).
With `CCCCCCCCCc1ccc(O)cc1`, the compound was called inactive.
Turning to `Cc1ccccc1O`, the outcome was inactive.
In the case of `CCOP(=S)(OCC)SCSC(C)(C)C`, the compound was classed as inactive.
Take `CCCCCCCCCC[N+](C)(C)CCCCCCCCCC`: the concentration at half-maximal activity (AC50) was 74 µM (active).
In the case of `O=S(=O)(O)C(F)(F)C(F)(F)C(F)(F)C(F)(F)C(F)(F)C(F)(F)F`, the result was inactive.
In the case of `Cc1cc(-c2ccc(N)c(C)c2)ccc1N`, the result was inactive.
The same measure, in the same setting: to `Cc1ccccc1CO[C@@H]1C[C@@]2(C(C)C)CC[C@]1(C)O2` belongs “inactive”; to `CCC(=O)O[C@H]1CC[C@H]2[C@@H]3CCC4=CC(=O)CC[C@]4(C)[C@H]3CC[C@]12C`, “inactive”; to `CCNc1nc(NC(C)C)nc(SC)n1`, “inactive”.
Turning to `O=C(N[C@H]1CN2CCC1CC2)c1cc2ccoc2cn1`, the call was inactive.
As for `Oc1c(Cl)c(Cl)c(Cl)c(Cl)c1Cl`, the half-maximal activity concentration (AC50) is 11.7 µM (active).
With `COS(=O)(=O)OC`, the compound was called inactive.
As for `CC(C)(c1ccccc1)c1ccc(O)cc1`, the compound was called inactive.
Consider `Nc1ccc(-c2ccc(N)cc2)cc1`, for which the compound was called inactive.
On the same count and under the same terms, the entry for `CCOC(=O)C(O)(c1ccc(Cl)cc1)c1ccc(Cl)cc1` is “inactive”.
In the case of `O=C(O)C(F)(F)C(F)(F)C(F)(F)C(F)(F)C(F)(F)C(F)(F)C(F)(F)C(F)(F)F`, the AC50 is 77.9 µM (active).
